Entries with a potency or affinity are not part of this list.

What is called Inhibition is the change of the read-out against control, counted positive when it falls.

In the assay the test system is Cryptococcus neoformans. Conditions: Concentration 32 ug.mL-1; ASSAY_TEST Inhibition of Fungal Growth; detection method Resazurin; Absorption (OD600-OD570); plate type 384well; NBS; CORNING #3640. In general terms: Alamar Blue is a resazurin reagent that responds to reducing activity.
As for `Cc1cc2nn(CC(=O)Nc3ccc(F)cc3F)c(=O)n2c(Nc2ccc(F)c(C)c2)n1`, the Inhibition is recorded as -8.52%.
For the compound `CCOC(=O)c1ccc(NC(=O)Cn2nc3ccc(C(=O)Nc4cccc(C)c4)cn3c2=O)cc1`, the Inhibition is -36.79%.
As for `O=C(Cn1nc2c3cc(-c4ccc(F)cc4)nn3ccn2c1=O)NCc1ccccc1Cl`, the Inhibition was -27.16%.
Consider `COc1ccc(NC(=O)c2ccc3nn(CC(=O)Nc4ccc(C)c(F)c4)c(=O)n3c2)cc1`, for which the Inhibition is -14.12%.
For `COc1ccc(C(C)NC(=O)CCc2nnc3ccc(-c4ccc(C)c(C)c4)nn23)cc1OC` (centres undefined) the value was -6.29%.
The value for `CSc1cccc(NC(=O)Cn2nc3c(Oc4ccccc4C)nccn3c2=O)c1` was -9.56%; that for `O=S(=O)(c1ccc2nncn2c1)N(Cc1ccccc1F)c1ccc2c(c1)OCO2` was -6.91%; that for `Cc1ccc(CNC(=O)CSc2nnc3c4cc(-c5ccc(C)cc5)nn4ccn23)cc1` was -36.09%.
For the compound `CCN(C(=O)Cn1nc2nc(Nc3ccc(F)cc3)ccn2c1=O)c1ccccc1`, the Inhibition is reported as -4.45%.
For `COc1cccc(-n2ccn3c(SCC(=O)c4cc(C)c(C)cc4C)nnc3c2=O)c1` the value was -10.44%.
For the compound `Cc1cc2nn(CC(=O)Nc3cc(F)ccc3F)c(=O)n2c(Nc2ccc(F)c(C)c2)n1`, the Inhibition is -3.72%.
Consider `COc1cccc(-n2ccn3c(SCc4ccccc4Cl)nnc3c2=O)c1`, for which the Inhibition is given as -13.51%.
For `O=C(Cn1nc2ccc(-c3ccccc3)nn2c1=O)Nc1ccc(F)c(Cl)c1` the value was -6.93%.
The value for `Cc1nnc2ccc(S(=O)(=O)N(Cc3cccc(F)c3)c3cccc(F)c3)cn12` was -8.19%.
As to `Cc1ccc(NC(=O)Cn2nc3c4cc(-c5ccc(Cl)cc5)nn4ccn3c2=O)cc1C`, the Inhibition is recorded as -22.86%.
For the compound `Cc1ccc(-c2cc3c4nn(CC(=O)N5CCN(c6ccccc6F)CC5)c(=O)n4ccn3n2)cc1C`, the Inhibition is reported as -14.81%.
For `O=C(Cn1nc2ccc(SCc3ccc(Cl)cc3)nn2c1=O)Nc1ccc(F)c(F)c1` the value was -13.26%; for `COc1cccc(CN(c2cc(F)cc(F)c2)S(=O)(=O)c2ccc3nnc(C)n3c2)c1`, -5.08%; for `Cc1ccc(C)c(Cn2nc3n(CC(C)C)c(=O)c4sccc4n3c2=O)c1`, -8.63%.
The value for `CC(C)c1nnc2c(=O)n(CC(=O)Nc3cccc(F)c3)c3ccccc3n12` was -19.58%; that for `Cc1ccc(NC(=O)Cn2nc3c(N4CCOCC4)nc4ccccc4n3c2=O)cc1C` was -25.03%.
For the compound `Cc1ccc2c(c1)N(C(=O)Cn1nc3ccc(Sc4ccccc4)nn3c1=O)CCO2`, the Inhibition is on record as -5.73%.
For `Cc1cc(C)cc(Oc2nccn3c(=O)n(CC(=O)Nc4cccc(Cl)c4)nc23)c1` the value was -3.38%; for `COc1ccc(-c2cc3c4nn(CC(=O)Nc5ccccc5OC)c(=O)n4ccn3n2)cc1`, -14.32%; for `Cc1cccc(C)c1NC(=O)CSc1nnc2ccc(C(=O)Nc3cccc(F)c3)cn12`, -3.65%.
As for `CCC(C)NC(=O)Cn1nc2ccc(SCc3ccc(Cl)cc3)nn2c1=O` (centres undefined), the Inhibition is reported as -20.85%.
For `O=C(Cn1nc2c(N3CCOCC3)nccn2c1=O)NCc1ccc(C(F)(F)F)cc1`, the Inhibition is listed as -5.37%.
The value for `O=C(CSc1nnc2c(=O)n(-c3ccccc3)ccn12)Nc1ccc(Br)cc1F` was -12.46%; that for `O=C(Cn1nc2c3cc(-c4ccc(Cl)cc4)nn3ccn2c1=O)NCc1ccccc1` was -21.92%.
For `CCOc1ccc(-n2ccn3c(SCC(=O)Nc4ccc(C)c(C)c4)nnc3c2=O)cc1`, the Inhibition is -12.45%.
`CCc1nnc2c(=O)n(CC(=O)Nc3ccc(C#N)cc3)c3ccccc3n12`: the Inhibition is recorded as -24.76%.
For `O=c1n(Cc2cccc(C(F)(F)F)c2)nc2ccc(S(=O)(=O)N3CCCCC3)cn12` the value was -10.55%; for `CC(C)c1ccc(Oc2nc3ccccc3n3c(=O)n(CC(=O)Nc4ccc5c(c4)OCO5)nc23)cc1`, -13.49%; for `COc1cc(NC(=O)Cn2nc3c(Oc4ccccc4)nccn3c2=O)cc(OC)c1`, -7.5%.
The value for `CCCc1nnc2c(=O)n(CC(=O)Nc3ccc4c(c3)OCCO4)c3ccccc3n12` was -31.27%.
For `CCCCc1ccc(NC(=O)Cn2nc3c(SC4CCCCC4)nccn3c2=O)cc1` the value was -5.76%; for `Cc1ccccc1-c1noc(Cn2nc3ccc(-c4ccccc4)nn3c2=O)n1`, -15.26%.
Consider `COc1ccc(NC(=O)Cn2nc3nc(N4CCOCC4)ccn3c2=O)cc1Cl`, for which the Inhibition was -8.34%.
For `Cc1nc(-c2ccccn2)cc2nn(CC(=O)Nc3ccccc3C(F)(F)F)c(=O)n12` the value was -8.99%.

The values above are taken from ChEMBL document CHEMBL4513146, “CO-ADD screening of Karazin Kharkiv National University (Ukraine) compounds”.
